Measured values from PubChem BioAssay (NCATS).
Results filed as inconclusive are left out. Where a call stands in place of a potency, no number is given. The source made the active and inactive calls. Calls come from the whole dose curve; as a rule, active = well fitted inhibition curve with a large enough effect; inconclusive = small, poorly fitted or top-dose-only effect; inactive = no such curve, though single readings can be large or run the other way.

Assay: Primary fluorescence-based thiol-reactive (MSTI) qHTS assay for identification of artifact compounds. (AID 1845221);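 note: thiol-reactive compounds lower the probe fluorescence signal; nearly all actives have a fitted effect of over 65% in size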
Conditions: MSTI thiol-reactivity probe, 1 h; series mostly up to 53.8 µM
Summary of the method: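 First, 4 uM MSTI in 2% DMSO/PBS pH 7.4 was dispensed; next, compounds were added; then plates sat 1 h at room temperature without light. Finally, emission at 598 nm was recorded.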

| SMILES | Potency | activity change, negative = thiol reactive |
| --- | --- | --- |
| Cc1nc(NC(=O)N2CCC[C@H]2C(N)=O)sc1-c1ccnc(C(C)(C)C(F)(F)F)c1 | inactive | – |
| COc1ccc(Oc2c(Cl)cnn(-c3cc(C)cc(C)c3)c2=O)cc1 | inactive | – |
| O=C(c1ccc(OC(F)F)c(C#Cc2ccccn2)c1)N1Cc2cccnc2C1 | inactive | – |
| COC(=O)C1=COC(O[C@@H]2O[C@H](CO[C@@H]3O[C@H](COC(=O)/C=C\c4ccc(O)cc4)[C@@H](O)[C@H](O)[C@H]3O)[C@@H](O)[C@H](O)[C@H]2O)C2C(CO)=CCC12 (stereo partly specified) | inactive | – |
| C[C@@H]1O[C@@H](O[C@H]2[C@H](OC(=O)[C@]34CCC(C)(C)C[C@H]3C3=CCC5[C@@]6(C)C[C@H](O)[C@H](O[C@@H]7O[C@H](C(=O)O)[C@@H](O)[C@H](O)[C@H]7O)[C@@](C)(CO)C6[C@H](O)C[C@@]5(C)[C@]3(C)C[C@H]4O)O[C@@H](CO)[C@@H]2O)[C@H](O)[C@H](O)[C@H]1O[C@@H]1OC[C@@H](O)[C@H](O[C@H]2OC[C@](O)(CO)[C@H]2O)[C@H]1O (stereo partly specified) | – | 391% [at 11.5 µM] (inactive) |
| CCC[C@H](N[C@H]1CCc2cc(F)cc(F)c2C1)C(=O)Nc1cn(C(C)(C)CNCC(C)(C)C)cn1 | inactive | – |
